Values joined by “and” are separate entries in the source; they are usually repeats but may differ in a detail not shown here. Equal entries are not always repeated. Records with an inconclusive call do not appear. Entries that show only a call come without a potency. More than one record can exist for a structure, and the calls need not agree. Active and inactive are the calls of the source. Unless noted, calls follow the shape of the full dose curve.
Potency is read from the fitted curve at half-maximal effect.

Cytochrome P450 2D6 (Homo sapiens), sequence (P10635 whole entry, looked up): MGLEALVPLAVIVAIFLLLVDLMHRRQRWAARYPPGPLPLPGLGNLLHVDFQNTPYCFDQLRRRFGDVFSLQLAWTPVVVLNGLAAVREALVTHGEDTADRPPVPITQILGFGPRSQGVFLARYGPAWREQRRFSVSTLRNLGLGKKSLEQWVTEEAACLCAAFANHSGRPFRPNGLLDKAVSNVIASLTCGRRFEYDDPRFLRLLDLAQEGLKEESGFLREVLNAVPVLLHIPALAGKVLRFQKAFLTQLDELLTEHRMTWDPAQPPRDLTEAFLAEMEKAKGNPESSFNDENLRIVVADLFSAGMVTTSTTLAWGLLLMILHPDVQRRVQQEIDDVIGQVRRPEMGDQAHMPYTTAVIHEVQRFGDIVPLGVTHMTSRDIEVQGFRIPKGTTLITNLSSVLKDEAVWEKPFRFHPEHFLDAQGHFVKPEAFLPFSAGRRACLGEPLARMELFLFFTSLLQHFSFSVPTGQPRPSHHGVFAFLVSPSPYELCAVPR
Acetylcholinesterase (Homo sapiens), sequence (P22303 whole entry, looked up): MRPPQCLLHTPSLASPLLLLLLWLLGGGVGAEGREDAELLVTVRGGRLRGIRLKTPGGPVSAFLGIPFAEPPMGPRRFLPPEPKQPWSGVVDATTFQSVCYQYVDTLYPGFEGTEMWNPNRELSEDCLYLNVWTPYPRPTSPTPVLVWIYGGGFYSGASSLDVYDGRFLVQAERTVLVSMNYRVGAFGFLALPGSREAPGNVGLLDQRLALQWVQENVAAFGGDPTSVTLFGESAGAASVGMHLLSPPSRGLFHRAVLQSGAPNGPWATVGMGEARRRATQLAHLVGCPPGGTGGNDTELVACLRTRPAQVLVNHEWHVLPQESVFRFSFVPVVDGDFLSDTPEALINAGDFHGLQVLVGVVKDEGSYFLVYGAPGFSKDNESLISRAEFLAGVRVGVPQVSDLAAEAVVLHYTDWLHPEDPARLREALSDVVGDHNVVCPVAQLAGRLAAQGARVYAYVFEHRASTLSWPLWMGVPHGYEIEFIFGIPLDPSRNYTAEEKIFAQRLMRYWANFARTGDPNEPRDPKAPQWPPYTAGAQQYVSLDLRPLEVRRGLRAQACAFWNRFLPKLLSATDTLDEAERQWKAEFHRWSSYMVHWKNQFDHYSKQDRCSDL

The target of the first experiment is Acetylcholinesterase (Homo sapiens) (UniProt P22303). Description: Acetylcholinesterase (AChE) small molecule antagonists: fluorescence cell-based qHTS assay (AID 1347398). Also: nearly all actives have a fitted effect of over 50% in size. To be noted: SH-SY5Y cells; Potency: AChE activity; series mostly up to 115 µM. A digest of the protocol:
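Cells (SH-SY5Y) attached overnight, were dosed with compound or DMSO vehicle for 30 min at 37 C, and then incubated 40 min at room temperature with acetylthiocholine and Thiolite Green; green fluorescence indexed AChE activity.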
Regarding `Cc1ccc(N)cc1N`, the Potency result was “inactive”.
For the compound `CC(C)C#N`, the Potency result is “inactive”.
With `CCN(CC)c1ccccc1`, the Potency result is “inactive”.
Still for that read-out and setting: under `CC(Oc1ccc(Cl)cc1Cl)C(=O)O` (stereo unspecified) stands “inactive”; under `O=S(=O)(c1ccc(O)cc1)c1ccc(O)cc1`, “inactive”; under `O=c1ccc(=O)[nH][nH]1`, “inactive”.
Same read-out and setting: under `c1ccc2c(c1)oc1ccccc12` stands “inactive”.
In the case of `Nc1ccccc1C(=O)O`, the Potency entry is “inactive”.
The same measure, in the same setting: the entry for `O=[N+]([O-])c1ccccc1` is “inactive”.
Same read-out and setting: the entry for `C#CCN(C)[C@H](C)Cc1ccccc1` is “inactive”; for `Clc1ccccc1Cl` it is “inactive”; for `CC1OC(C)OC(C)O1` (stereo unspecified) it is “inactive”.
The same measure, in the same setting: under `CCOC(=O)c1ccccc1C(=O)OCC` stands “inactive”.
As to `CC(=O)C=C(C)C`, the Potency result was “inactive”.
The same measure, in the same setting: under `Nc1ccc(Br)cc1` stands “inactive”; under `O=C(NC(=O)c1c(F)cccc1F)Nc1cc(Cl)c(OC(F)(F)C(F)C(F)(F)F)cc1Cl` (stereo unspecified), “inactive”.
Still for that read-out and setting: the entry for `Oc1ccccc1Cl` is “inactive”.
Still for that read-out and setting: the entry for `C[C@]12CC[C@H]3[C@@H](CC[C@@]45O[C@@H]4C(O)=C(C#N)C[C@]35C)[C@@H]1CC[C@@H]2O` is “inactive”; for `CCCCN(CC)C(=O)SCCC` it is “inactive”; for `CC(C)=C[C@@H]1[C@@H](C(=O)OCc2coc(Cc3ccccc3)c2)C1(C)C` it is “inactive”.
Regarding `O=C(O)c1ccccn1`, the Potency entry was “inactive”.
The same measure, in the same setting: the entry for `CC(C)(C)OOC(C)(C)C` is “inactive”; for `C=C(C)CCl` it is “inactive”; for `O=c1n(Cl)c(=O)n(Cl)c(=O)n1Cl` it is “inactive”.
Still for that read-out and setting: the entry for `BrCCBr` is “inactive”.
On the same count and under the same terms, the entry for `O=C1CCCN1` is “inactive”.
In the case of `c1ccc(-c2ccccc2)cc1`, the Potency entry is “inactive”.
Take `O=NN1CCCCCCC1`: the Potency result is “inactive”.
On the same count and under the same terms, the entry for `NCCc1ccc(O)cc1` is “inactive”.
Regarding `CCOP(=S)(OCC)Oc1cnc2ccccc2n1`, the Potency result is “inactive and 35.6 µM (active)”.
Consider `O=[N+]([O-])c1ccc([As](=O)(O)O)cc1`, for which the Potency entry was “inactive”.
Same read-out and setting: the entry for `Clc1ccc(Cl)cc1` is “inactive”.

For another experiment the target is unchanged. Description: Acetylcholinesterase (AChE) small molecule antagonists: enzyme-based qHTS assay with human liver microsomes (AID 1347399). Also: nearly all actives have a fitted effect of over 60% in size. Particulars: Potency: qHTS inhibition; series mostly up to 115 µM. A digest of the protocol: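 Recombinant human AChE (50 mU/mL in the enzyme mix) and human liver microsomes (0.25 mg/mL final) were preincubated with compound and NADPH (0.25 mg/mL final) for 30 min at 37 C. Acetylthiocholine/DTNB was then added; thiocholine was read colorimetrically after 10 min at room temperature.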
`Cc1ccc(N)cc1N`: the Potency result was “inactive”.
On the same count and under the same terms, the entry for `CC(C)C#N` is “inactive”.
Same read-out and setting: the entry for `CCN(CC)c1ccccc1` is “inactive”; for `CC(Oc1ccc(Cl)cc1Cl)C(=O)O` (stereo unspecified) it is “inactive”.
Turning to `O=S(=O)(c1ccc(O)cc1)c1ccc(O)cc1`, the Potency entry was “inactive”.
The same measure, in the same setting: under `O=c1ccc(=O)[nH][nH]1` stands “inactive”.
In the case of `c1ccc2c(c1)oc1ccccc12`, the Potency entry is “inactive”.
Still for that read-out and setting: the entry for `Nc1ccccc1C(=O)O` is “inactive”; for `O=[N+]([O-])c1ccccc1` it is “inactive”.
Same read-out and setting: under `C#CCN(C)[C@H](C)Cc1ccccc1` stands “inactive”; under `Clc1ccccc1Cl`, “inactive”.
On the same count and under the same terms, the entry for `CC1OC(C)OC(C)O1` (stereo unspecified) is “inactive”; for `CCOC(=O)c1ccccc1C(=O)OCC` it is “inactive”; for `CC(=O)C=C(C)C` it is “inactive”.
As to `Nc1ccc(Br)cc1`, the Potency result is “inactive”.
On to `O=C(NC(=O)c1c(F)cccc1F)Nc1cc(Cl)c(OC(F)(F)C(F)C(F)(F)F)cc1Cl` (stereo unspecified), for which the Potency entry is “inactive”.
On the same count and under the same terms, the entry for `Oc1ccccc1Cl` is “inactive”.
As to `C[C@]12CC[C@H]3[C@@H](CC[C@@]45O[C@@H]4C(O)=C(C#N)C[C@]35C)[C@@H]1CC[C@@H]2O`, the Potency result was “inactive”.
In the case of `CCCCN(CC)C(=O)SCCC`, the Potency entry is “inactive”.
Same read-out and setting: the entry for `CC(C)=C[C@@H]1[C@@H](C(=O)OCc2coc(Cc3ccccc3)c2)C1(C)C` is “inactive”.
The same measure, in the same setting: the entry for `O=C(O)c1ccccn1` is “inactive”.
With `CC(C)(C)OOC(C)(C)C`, the Potency result was “inactive”.
On to `C=C(C)CCl`, for which the Potency result is “inactive”.
With `O=c1n(Cl)c(=O)n(Cl)c(=O)n1Cl`, the Potency entry was “inactive”.
`BrCCBr`: the Potency result is “inactive”.
Take `O=C1CCCN1`: the Potency result is “inactive”.
As to `c1ccc(-c2ccccc2)cc1`, the Potency entry was “inactive”.
On the same count and under the same terms, under `O=NN1CCCCCCC1` stands “inactive”; under `NCCc1ccc(O)cc1`, “inactive”.
Same read-out and setting: under `CCOP(=S)(OCC)Oc1cnc2ccccc2n1` stands “inactive and 1 µM (active)”.
On the same count and under the same terms, under `O=[N+]([O-])c1ccc([As](=O)(O)O)cc1` stands “inactive”.
Take `Clc1ccc(Cl)cc1`: the Potency result is “inactive”.

Another experiment has as its target Cytochrome P450 2D6 (Homo sapiens) (UniProt P10635). Kind of experiment: Cytochrome P450 Family 2 Subfamily D Member 6 (CYP2D6) small molecule antagonists: luciferase reporter qHTS assay (AID 1671196; active = well fitted inhibition curve with a large enough effect in the repeat runs; also: nearly all actives have a fitted effect of over 50% in size). Particulars: P450-Glo CYP2D6 enzyme assay, luciferin luminescence, 1 h; series mostly up to 115 µM. A digest of the protocol: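 Luminogenic proluciferin substrate, CYP2D6 enzyme; 10 min RT preincubation with compound, NADPH regeneration system added, 1 h RT. Stop/detection reagent, 20 min RT, luminescence read (RLU). Signal proportional to CYP activity.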
Take `Cc1ccc(N)cc1N`: the Potency is 30.9 µM (active) and 31.7 µM (active).
In the case of `CC(C)C#N`, the Potency entry is “inactive”.
Same read-out and setting: the entry for `CCN(CC)c1ccccc1` is “inactive”; for `CC(Oc1ccc(Cl)cc1Cl)C(=O)O` (stereo unspecified) it is “inactive”.
For `O=c1ccc(=O)[nH][nH]1`, the Potency entry was “inactive”.
On the same count and under the same terms, under `c1ccc2c(c1)oc1ccccc12` stands “inactive”.
Turning to `Nc1ccccc1C(=O)O`, the Potency is 63.6 µM (active) and inactive.
`O=[N+]([O-])c1ccccc1`: the Potency was 16.4 µM (active) and inactive.
Turning to `C#CCN(C)[C@H](C)Cc1ccccc1`, the Potency was 12.6 µM (active) and 17.4 µM (active).
On the same count and under the same terms, under `Clc1ccccc1Cl` stands “inactive”.
Regarding `CC1OC(C)OC(C)O1` (stereo unspecified), the Potency entry was “inactive”.
The same measure, in the same setting: under `CCOC(=O)c1ccccc1C(=O)OCC` stands “inactive”; under `CC(=O)C=C(C)C`, “inactive”.
As to `O=C(NC(=O)c1c(F)cccc1F)Nc1cc(Cl)c(OC(F)(F)C(F)C(F)(F)F)cc1Cl` (stereo unspecified), the Potency entry was “inactive”.
The same measure, in the same setting: the entry for `Oc1ccccc1Cl` is “inactive”; for `C[C@]12CC[C@H]3[C@@H](CC[C@@]45O[C@@H]4C(O)=C(C#N)C[C@]35C)[C@@H]1CC[C@@H]2O` it is “inactive”; for `CCCCN(CC)C(=O)SCCC` it is “inactive”.
Still for that read-out and setting: the entry for `CC(C)=C[C@@H]1[C@@H](C(=O)OCc2coc(Cc3ccccc3)c2)C1(C)C` is “inactive”; for `O=C(O)c1ccccn1` it is “inactive”.
Still for that read-out and setting: under `CC(C)(C)OOC(C)(C)C` stands “inactive”; under `C=C(C)CCl`, “inactive”; under `O=c1n(Cl)c(=O)n(Cl)c(=O)n1Cl`, “inactive”.
Consider `BrCCBr`, for which the Potency is 43.6 µM (active) and inactive.
Consider `O=C1CCCN1`, for which the Potency result was “inactive”.
In the case of `c1ccc(-c2ccccc2)cc1`, the Potency result was “inactive”.
On the same count and under the same terms, under `O=NN1CCCCCCC1` stands “inactive”.
Same read-out and setting: under `NCCc1ccc(O)cc1` stands 25 µM (active) and 7.76 µM (active).
Still for that read-out and setting: the figure for `CCOP(=S)(OCC)Oc1cnc2ccccc2n1` is 35.6 µM (active); for `O=[N+]([O-])c1ccc([As](=O)(O)O)cc1` it is “inactive”; for `CN(C)[C@@H]1C(=O)C(C(N)=O)=C(O)[C@@]2(O)C(=O)C3=C(O)c4c(O)cccc4[C@@](C)(O)[C@H]3C[C@@H]12` it is 31.8 µM (active) and inactive and 19.5 µM (active).
Take `OC(O)C(Cl)(Cl)Cl`: the Potency entry is “inactive”.
On the same count and under the same terms, under `Clc1ccc(Cl)cc1` stands “inactive”.

The record behind these values is PubChem BioAssay (Tox21).
